Data on 9 compounds can be found in PubChem BioAssay (EPA / NIEHS).

Structures are written as SMILES. Where “and” joins values, the source holds several entries; their conditions need not be identical. Equal values may be shown once. Results filed as inconclusive are left out. Calls of active or inactive are those of the source. The calls were made as follows, unless noted: active = hit-call score of the fitted dose curve at least 0.9, where 1 is the maximum; inactive = score below 0.9.

For assay [1], the target named is human Matrix Metalloproteinase-9 (MMP9), MMP9 (gene 4318) (UniProt P14780). Briefly: NVS_ENZ_hMMP9: NovaScreen (NVS) Enzymatic Assay for human Matrix Metalloproteinase-9 (MMP9) (AID 2283190; active = hit-call score of the fitted dose curve at least 0.9, where 1 is the maximum;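 also: cell-free recombinant MMP9 protease activity read by fluorescent substrate signal; active means inhibition seen as loss of fluorescence signal versus DMSO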). In short, it runs like this:
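Cell-free fluorescence-intensity enzyme activity assay using extracted protein, read 1 h after dosing. Loss of signal versus DMSO baseline indicates inhibition; primary screen in duplicate at 25 uM, actives followed up in concentration series.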

Assay [2] addresses Estrogen receptor (Homo sapiens) + Estrogen receptor beta (Homo sapiens) (UniProt P03372+Q92731). The assay is described as follows: OT_ER_ERaERb_0480: Odyssey Thera (OT) 8-hour HEK293T Protein-Complementation Assay for Estrogen Receptor-alpha/-beta Heterodimer (AID 2283352; active = hit-call score of the fitted dose curve at least 0.9, where 1 is the maximum). Put shortly: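 Compound added to HEK293T cells carrying split-reporter-tagged ER-alpha and ER-beta LBDs, incubated 8 hours, then imaged by laser scanning cytometer. Signal rise in nucleus, or nucleus and cytoplasm, over vehicle was fitted in the positive direction.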

The target in assay [3] is human Caspase 5 (CASP5), CASP5 (gene 838) (UniProt P51878). The assay is described as follows: NVS_ENZ_hCASP5: NovaScreen (NVS) Enzymatic Assay for human Caspase 5 (CASP5) (AID 2283137; active = hit-call score of the fitted dose curve at least 0.9, where 1 is the maximum). In short, it runs like this:
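Caspase 5 enzyme activity, detected as fluorescence signal loss, is measured in a biochemical format using E. coli-expressed protein. Reading occurs 2 hours post-dosing. Screening runs at 25 uM, with confirmed actives titrated to 50 uM maximum.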

Assay [4] can be described thus: CCTE_Mundy_HCI_Cortical_NOG_NeuronCount: CCTE's Neurite Outgrowth Assay in rat cortical cells for Neuron Count, Mundy Lab (AID 2284236; active = hit-call score of the fitted dose curve at least 0.9, where 1 is the maximum;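 also: neurons counted by imaging betaIII-tubulin and Hoechst stained cortical cells; cells exposed to compound for about 48 hours before fixation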). In short, it runs like this: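 Read-out: neuron number by high-content imaging of betaIII-tubulin (Alexa Fluor-488) and Hoechst-labelled rat primary cortical cells.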
A short description of assay [5]: CCTE_Padilla_ZF_144hpf_TERATOSCORE: (Legacy) CCTE's 144 Hour Post-fertilization zebrafish Assay Teratoscore, Padilla Lab (AID 2283679).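 Also: zebrafish embryos with chorions exposed by immersion from 6-8 hpf to 5 dpf with daily renewal; teratogenicity score from eye scoring of death hatching and malformations at 144 hpf; higher score means more developmental defects relative to DMSO baseline.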 Put shortly: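 Larvae scored by eye at 144 hpf for death, hatching and malformations after a day in clean Hanks'. Before that, daily-renewed exposure at 80 uM (0.4% DMSO, 26C) from roughly 6-8 hpf through 5 dpf, 4 embryos per chemical.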

A short description of assay [6]: CEETOX_H295R_DOC_noMTC: CeeTox H295R High-throughput Steroidogenesis Assay for DOC, maximum tolerated concentration (MTC) filtered results only (AID 2283918). As to conditions: actives raise or lower the signal. In short, it runs like this: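 11-Deoxycorticosterone secreted by human adrenal H295R cells quantified by HPLC-MS/MS after 48 h chemical exposure (0.1% DMSO), following 48 h 10 uM forskolin prestimulation. Concentrations not filtered by MTT-derived MTC; bidirectional fitting.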

Assay [7] can be described thus: CEETOX_H295R_PROG_noMTC: CeeTox H295R High-throughput Steroidogenesis Assay for Progesterone (PROG), maximum tolerated concentration (MTC) filtered results only (AID 2283920). The following applies: actives raise or lower the signal. Put shortly:
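Progesterone secreted into medium was measured by HPLC-MS/MS after MTBE extraction, following 48 h chemical exposure (0.1% DMSO) of forskolin-prestimulated (10 uM, 48 h) H295R adrenal cells. Gain or loss fitted against DMSO; no MTC filtering.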

A further assay concerns DIO3 (gene 1735). The assay is described as follows: CCTE_GLTED_hDIO3: CCTE's human Deiodinase 3 (DIO3) Inhibition Assay, Great Lakes Toxicology and Ecology Division (GLTED) Lab (AID 2284055; active = hit-call score of the fitted dose curve at least 0.9, where 1 is the maximum;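 also: potency is for inhibition seen as loss of released iodide signal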). In short, it runs like this: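 Steps: incubate adenovirus-produced hDIO3 with chemical for 3 hours; detect freed iodide via cerium-arsenic Sandell-Kolthoff colorimetry; compare with DMSO baseline.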

Read-out in assay [8]: Monokine induced gamma interferon (MIG), CXCL9 (gene 4283)
The assay is described as follows: BSK_KF3CT_MIG: BioMAP Diversity Plus: KF3CT Assay for Monokine induced gamma interferon (MIG) Biomarker Activity (AID 2284248). The following applies: primary human keratinocytes with fibroblasts. Put shortly: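 KF3CT system: keratinocyte/fibroblast co-culture, 24 h post-dose, MIG by ELISA; activity vs DMSO, positive fitting direction.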

Read-out in assay [9]: Collagen I, COL1A1 (gene 1277)
Briefly: BSK_hDFCGF_CollagenI: BioMAP Diversity Plus: hDFCGF Assay for Collagen I Biomarker Activity (AID 2284250). As to conditions: primary human foreskin fibroblasts. Put shortly:
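Readout: Collagen I by ELISA after 24 h compound treatment of primary human foreskin fibroblasts. Endpoint analysed for increases relative to DMSO; total protein by SRB in parallel wells flagged cytotoxicity.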

Read-out in assay [10]: Plasminogen activator inhibitor-1 (PAI1), SERPINE1 (gene 5054)
Briefly: BSK_KF3CT_PAI1: BioMAP Diversity Plus: KF3CT Assay for Plasminogen activator inhibitor-1 (PAI1) Biomarker Activity (AID 2284252). The following applies: primary human keratinocytes with fibroblasts. In short, it runs like this:
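In this co-culture of primary human keratinocytes and foreskin fibroblasts, PAI-1 was measured by ELISA at 24 h and fitted upward from DMSO.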

Read-out in assay [11]: Interleukin-8 (IL8), CXCL8 (gene 3576)
Briefly: BSK_KF3CT_IL8: BioMAP Diversity Plus: KF3CT Assay for Interleukin-8 (IL8) Biomarker Activity (AID 2284254). The following applies: primary human keratinocytes with fibroblasts. Put shortly: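 Chemicals were added to co-cultured human keratinocytes and foreskin fibroblasts, incubated 24 h, then IL-8 was quantified by ELISA. Cytotoxicity was tracked by sulforhodamine B total-protein staining in parallel cultures.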

Read-out in assay [12]: Intercellular Adhesion Molecule 1 (ICAM1), ICAM1 (gene 3383)
Briefly: BSK_BE3C_ICAM1: BioMAP Diversity Plus: BE3C Assay for Intercellular Adhesion Molecule 1 (ICAM1) Biomarker Activity (AID 2284278).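 Also: cell-surface ICAM-1 protein level quantified by ELISA.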 As to conditions: primary human bronchial epithelial cells. In short, it runs like this:
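hu bronchial epithelial primary cells, 24 h cpd exposure, ICAM-1 ELISA; gain-of-signal fit vs DMSO baseline.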

Read-out in assay [13]: Interleukin-8 (IL8), CXCL8 (gene 3576)
The assay is described as follows: BSK_BE3C_IL8: BioMAP Diversity Plus: BE3C Assay for Interleukin-8 (IL8) Biomarker Activity (AID 2284280). The following applies: primary human bronchial epithelial cells. In short, it runs like this: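 Primary human bronchial epithelial cells (BE3C system) were exposed to test chemical for 24 h, and IL-8 levels were then measured by ELISA. Activity was fitted in the positive (gain-of-signal) direction against a DMSO negative-control baseline.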

Read-out in assay [14]: Epidermal growth factor receptor (EGFR), EGFR (gene 1956)
The assay is described as follows: BSK_BE3C_EGFR: BioMAP Diversity Plus: BE3C Assay for Epidermal growth factor receptor (EGFR) Biomarker Activity (AID 2284281). As to conditions: primary human bronchial epithelial cells. In short, it runs like this:
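Human primary bronchial epithelial cells were exposed to compound for 24 h, and cell-surface EGFR was then quantified by ELISA. Activity was fitted in the positive direction against the DMSO vehicle baseline.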

Read-out in the next assay: KRT18 (gene 3875)
Briefly: BSK_BE3C_Keratin818: BioMAP Diversity Plus: BE3C Assay for Keratin 818 Biomarker Activity (AID 2284282). As to conditions: primary human bronchial epithelial cells. Put shortly: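 In this multiplexed primary-cell system, bronchial epithelial cells were dosed and harvested at 24 h. Keratin 8/18 was determined by ELISA and analysed for increases over DMSO controls.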

Read-out in assay [15]: Plasminogen activator inhibitor-1 (PAI1), SERPINE1 (gene 5054)
Briefly: BSK_CASM3C_PAI1: BioMAP Diversity Plus: CASM3C Assay for Plasminogen activator inhibitor-1 (PAI1) Biomarker Activity (AID 2284284).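 Also: PAI-1 protein level measured by ELISA 24 h after dosing.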 The following applies: primary human coronary artery smooth muscle cells.

Read-out in assay [16]: Intercellular Adhesion Molecule 1 (ICAM1), ICAM1 (gene 3383)
The assay is described as follows: BSK_hDFCGF_ICAM1: BioMAP Diversity Plus: hDFCGF Assay for Intercellular Adhesion Molecule 1 (ICAM1) Biomarker Activity (AID 2284287). The following applies: primary human foreskin fibroblasts. Put shortly:
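ICAM-1 ELISA readout 24 h after dosing, DMSO as baseline, in human dermal foreskin fibroblast cultures. Cytotoxicity checked in parallel wells by SRB staining (0.1% SRB, 10% TCA fixation, 560 nm).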

Read-out in assay [17]: TIMP metallopeptidase inhibitor 2 (TIMP2), TIMP2 (gene 7077)
Briefly: BSK_hDFCGF_TIMP2: BioMAP Diversity Plus: hDFCGF Assay for TIMP metallopeptidase inhibitor 2 (TIMP2) Biomarker Activity (AID 2284289). As to conditions: primary human foreskin fibroblasts. Put shortly: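 Primary human foreskin fibroblasts in the hDFCGF system, dosed for 24 h; TIMP-2 level measured by ELISA, fitted in the positive direction against DMSO; cytotoxicity checked in parallel by sulforhodamine B total protein staining.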

Read-out in a further assay: CD69, CD69 (gene 969)
The assay is described as follows: BSK_LPS_CD69: BioMAP Diversity Plus: LPS Assay for CD69 Biomarker Activity (AID 2284303). As to conditions: primary human HUVEC with PBMC. In short, it runs like this: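 CD69 surface levels were read by ELISA after 24 h chemical treatment of an LPS-stimulated HUVEC plus PBMC co-culture; positive-direction fit against DMSO vehicle.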

human Matrix Metalloproteinase-9 (MMP9), MMP9 (gene 4318), sequence (P14780 whole entry, looked up): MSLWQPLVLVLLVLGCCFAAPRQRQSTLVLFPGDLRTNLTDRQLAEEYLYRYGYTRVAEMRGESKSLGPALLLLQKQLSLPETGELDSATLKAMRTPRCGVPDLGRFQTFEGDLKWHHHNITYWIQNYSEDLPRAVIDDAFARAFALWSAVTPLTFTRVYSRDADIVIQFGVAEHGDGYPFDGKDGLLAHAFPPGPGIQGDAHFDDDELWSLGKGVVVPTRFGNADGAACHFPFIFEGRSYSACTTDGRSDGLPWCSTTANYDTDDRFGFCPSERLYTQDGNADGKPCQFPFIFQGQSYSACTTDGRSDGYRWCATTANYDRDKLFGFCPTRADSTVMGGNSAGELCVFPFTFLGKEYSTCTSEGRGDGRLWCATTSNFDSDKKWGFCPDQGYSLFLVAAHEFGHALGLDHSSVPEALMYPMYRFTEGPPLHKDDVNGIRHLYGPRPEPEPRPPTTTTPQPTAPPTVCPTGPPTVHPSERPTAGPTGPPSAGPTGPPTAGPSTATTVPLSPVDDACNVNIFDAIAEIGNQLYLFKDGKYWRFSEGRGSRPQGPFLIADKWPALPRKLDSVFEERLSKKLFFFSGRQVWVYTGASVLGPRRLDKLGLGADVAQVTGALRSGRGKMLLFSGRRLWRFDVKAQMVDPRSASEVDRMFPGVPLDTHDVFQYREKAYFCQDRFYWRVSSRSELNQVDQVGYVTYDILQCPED
human Caspase 5 (CASP5), CASP5 (gene 838), sequence (P51878 whole entry, looked up): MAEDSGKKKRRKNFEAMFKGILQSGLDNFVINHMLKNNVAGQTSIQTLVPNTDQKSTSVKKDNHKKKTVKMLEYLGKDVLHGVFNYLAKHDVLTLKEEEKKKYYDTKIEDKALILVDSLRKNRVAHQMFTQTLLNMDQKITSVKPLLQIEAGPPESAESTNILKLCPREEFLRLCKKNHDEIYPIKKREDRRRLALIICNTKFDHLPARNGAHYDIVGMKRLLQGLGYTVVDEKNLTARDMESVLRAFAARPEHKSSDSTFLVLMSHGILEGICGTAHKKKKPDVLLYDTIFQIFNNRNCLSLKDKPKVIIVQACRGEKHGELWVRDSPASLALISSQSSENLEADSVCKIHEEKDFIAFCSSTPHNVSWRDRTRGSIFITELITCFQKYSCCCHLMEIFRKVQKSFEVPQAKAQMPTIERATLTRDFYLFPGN
Estrogen receptor (Homo sapiens) + Estrogen receptor beta (Homo sapiens), sequence (P03372 whole entry, looked up): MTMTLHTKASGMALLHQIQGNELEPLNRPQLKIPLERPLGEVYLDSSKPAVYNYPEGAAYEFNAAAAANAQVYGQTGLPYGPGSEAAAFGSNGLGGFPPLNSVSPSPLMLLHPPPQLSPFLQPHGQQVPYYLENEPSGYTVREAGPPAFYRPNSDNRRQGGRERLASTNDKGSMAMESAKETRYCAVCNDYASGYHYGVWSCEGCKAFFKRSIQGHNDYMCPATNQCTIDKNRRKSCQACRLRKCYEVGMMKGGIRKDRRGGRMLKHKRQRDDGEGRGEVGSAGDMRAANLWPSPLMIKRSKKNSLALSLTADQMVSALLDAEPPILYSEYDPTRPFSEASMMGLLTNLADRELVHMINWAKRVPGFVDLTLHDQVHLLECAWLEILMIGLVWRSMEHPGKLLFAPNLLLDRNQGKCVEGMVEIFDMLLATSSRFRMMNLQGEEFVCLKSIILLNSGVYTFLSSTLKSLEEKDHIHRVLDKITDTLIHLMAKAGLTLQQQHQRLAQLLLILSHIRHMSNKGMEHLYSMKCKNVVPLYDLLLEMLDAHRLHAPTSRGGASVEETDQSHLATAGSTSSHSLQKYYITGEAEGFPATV
Estrogen receptor (Homo sapiens) + Estrogen receptor beta (Homo sapiens), sequence (Q92731 whole entry, looked up): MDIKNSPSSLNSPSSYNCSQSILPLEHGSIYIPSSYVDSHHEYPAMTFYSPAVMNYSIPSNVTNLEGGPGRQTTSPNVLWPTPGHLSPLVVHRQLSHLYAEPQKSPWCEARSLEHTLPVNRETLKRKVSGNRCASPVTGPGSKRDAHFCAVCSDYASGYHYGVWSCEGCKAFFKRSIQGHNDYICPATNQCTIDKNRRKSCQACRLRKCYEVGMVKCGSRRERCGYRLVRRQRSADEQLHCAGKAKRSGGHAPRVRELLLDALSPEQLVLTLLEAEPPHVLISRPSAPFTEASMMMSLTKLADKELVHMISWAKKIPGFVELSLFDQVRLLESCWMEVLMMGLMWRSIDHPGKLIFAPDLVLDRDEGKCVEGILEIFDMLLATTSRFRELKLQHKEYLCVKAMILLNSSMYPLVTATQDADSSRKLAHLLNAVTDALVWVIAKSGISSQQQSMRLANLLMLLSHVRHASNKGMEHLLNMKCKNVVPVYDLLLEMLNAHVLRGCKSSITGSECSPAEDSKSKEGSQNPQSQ

Consider `CN(C)c1ccc(C(c2ccccc2)c2ccc(N(C)C)cc2)cc1`, for which, in [1], the result was inactive.
For the compound `C=C1CC[C@H]2C[C@@H]1C2(C)C`, the outcome in [2] was inactive.
Consider `CC1(C)S[C@@H]2[C@H](NC(=O)[C@H](N)c3ccccc3)C(=O)N2[C@H]1C(=O)O`, for which, in assay [3], the half-maximal activity concentration (AC50) was 1.88 µM (active). Further, the compound was classed as inactive in [4].
On to `CC(C)n1c(/C=C/[C@@H](O)C[C@@H](O)CC(=O)O)c(-c2ccc(F)cc2)c2ccccc21`, for which the concentration at half-maximal activity (AC50) in assay [5] is 447 nM (active) and 111 nM (active).
Consider `Sc1nc2ccccc2s1`, for which the result in assay [6] and in [7] was inactive. In the assay with DIO3 (gene 1735), the AC50 is 61.3 µM (active).
Take `O=C(O)c1ccccc1C(=O)O`: the outcome in assay [6] and in [7] was inactive.
As to `COC(=O)[C@]1(C)CCC[C@@]2(C)[C@H]1CC=C1C=C(C(C)C)CC[C@@H]12`, in the assay on DIO3 (gene 1735), the AC50 was 36 µM (active).
For `CN(C)Cc1cc(C(C)(C)C)c(O)c(C(C)(C)C)c1`, the outcome in [8], in assay [9], in assay [10], in [11], in assay [12] and in assay [13] was inactive. Besides, the outcome (in assay [14]; in the assay with KRT18 (gene 3875); in assay [15]; in [16]; in [17]) was inactive. Besides, the AC50 with CD69, CD69 (gene 969) was 20 µM (active) and 23.1 µM (active).
Turning to `CC[N+](CC)(CC(=O)Nc1c(C)cccc1C)Cc1ccccc1` (tested in a mixture with another compound), the result in [8], in assay [9], in assay [10], in assay [11], in [12] and in assay [13] was inactive. In addition, the outcome in [14] was “inactive”; in the assay with KRT18 (gene 3875) it was “inactive”; in assay [15], “inactive”; in [16] it was “inactive”; in assay [17] it was “inactive”; with CD69, CD69 (gene 969), “inactive”.
